DT40 TDP1 CPT: DT40-hTDP1 cell growth loss with CPT | chicken DT40 Tdp1-/-;hTDP1 cells + 20 nM CPT, ATP luminescence, 48 h | Potency, µM (highest dose often 46.2 µM), without a hit: top-dose activity change, negative = growth inhibition, usual class: inhibitors | 12% of 420,000 active | AID 686979; also: nearly all actives have a fitted effect of over 55% in size
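Chicken DT40 Tdp1-/- cells stably complemented with human TDP1 were seeded at 400 cells/well in medium containing 20 nM camptothecin, exposed to pin-transferred compounds, and grown at 37 °C for at least 48 hr. Viability was read as ATP luminescence.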
HT1080 IDH1KD tx: HT-1080 IDH1 knockdown cell toxicity (counter line); HT-1080 IDH1 knockdown viability, ATP luminescence, 48 h; Potency, µM (series often up to 46.1 µM), for inactives: at the highest dose activity, negative = toxicity, usual class: cytotoxic; 2% of 360,000 active;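 also: 0% = DMSO wells and -100% = cell-free medium wells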
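Using the IDH1-knockdown HT-1080 line run in the same batch and compound series as the NT line, viability after 48 h at 37 °C was determined by CellTiter-Glo luminescence and expressed as % activity.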
DT40 TDP1 no CPT: qHTS for Inhibitors of human tyrosyl-DNA phosphodiesterase 1 (TDP1): qHTS in cells in absence of CPT; DT40 Tdp1-/- hTDP1 cells, no CPT, ATP luminescence, 48 h; Potency, µM (doses to about 46.2 µM), without a hit: at the highest dose activity change, negative = growth inhibition, hits mostly inhibitors; 15% of 420,000 active; AID 686978, 2013; also: nearly all actives have a fitted effect of over 55% in size
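Seeded 400 DT40-hTDP1 cells/well (vehicle DMSO, no 20 nM CPT); pinned compounds; ≥48 hr at 37 °C; CellTiter-Glo luminescence as viability measure.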
KB-3-1 tox: kills parental KB-3-1 adenocarcinoma cells; Potency, µM (highest dose often 46.1 µM), most hits filed as cytotoxic; 1.4% of 400,000 active; KB-3-1 viability, CellTiter-Glo ATP luminescence, 72 h; AID 1347075; also: nearly all actives have a fitted effect of over 60% in size
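KB-3-1 cells, DMEM (no phenol red) + 10% FBS; compound by pin transfer, 72 h, 37 °C. Readout: CellTiter-Glo luminescence after 10 min. Data normalized, curve-fitted.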
KB-V1 cytotox: kills drug-selected multidrug resistant KB-V1 cells | KB-V1 MDR cells viability, CellTiter-Glo, 72 h | AID 1347076 | Potency, µM (highest dose often 46.1 µM), usual class: cytotoxic | 3.4% of 400,000 active; also: nearly all actives have a fitted effect of over 60% in size
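Potencies derive from concentration-effect curves fitted to normalized luminescence (CellTiter-Glo) of KB-V1 cells treated for 72 h at 37 degrees C in phenol-red-free DMEM containing 10% FBS.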
HT1080-NT tox: kills 2HG-producing HT-1080-NT fibrosarcoma cells. HT-1080-NT fibrosarcoma viability, CellTiter-Glo ATP luminescence, 48 h. 1.6% of 360,000 active. Potency, µM (highest dose often 46.1 µM), inactives show at the highest dose activity, negative = less viability, actives largely listed as cytotoxic;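 also: NT is the 2HG producing partner of a matched IDH1 knockdown line; 0% = DMSO-treated cells and -100% = media-only wells without cells; nearly all actives have a fitted effect of over 55% in size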
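Fibrosarcoma NT cells, 750 per well in 5% FBS RPMI, were exposed to compound for 48 hours. Viability: CellTiter-Glo luminescence.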
Starred values were filed as active, the others as inactive; i = inactive; ? = inconclusive; nt = no result given; + = active, no number; [ ] = dose if it differs, or a comment. Compounds with a hit are over-represented: about 19% of the library has one in this group of screens. Calls follow the shape of the dose curve; as a rule, active = well fitted curve in the direction sought with a large enough effect; inconclusive = small, poorly fitted or top-dose-only effect, or another doubt; inactive = no such curve, though single readings can be large; an effect the other way counts as inactive or inconclusive. Unless noted, % is scaled to controls: 0 for no effect and ±100 for the full control effect; potency is read from the fitted curve at half-maximal effect.

SMILES	DT40 TDP1 CPT	HT1080 IDH1KD tx	DT40 TDP1 no CPT	KB-3-1 tox	KB-V1 cytotox	HT1080-NT tox
CC(O)(c1ccccc1)c1nc(-c2ccncc2)cs1 (stereo not drawn)	4.11µM*	0.0%	?	i	?	+
CCn1c(=O)c2ccccc2n2c(SCC(=O)N3CCc4ccccc4C3)nnc12	?	11.1%	-6.2%	i	i	2.0%
O=C(N/N=C1/C(=O)c2cccc3cccc1c23)c1ccc(Cl)cc1	4.11µM*	-2.2%	4.61µM*	?	?	5.6%
Nn1c(SC/C=C/c2ccccc2)nnc1-c1ccco1	-7.6%	12.4%	-28.0%	i	?	2.1%
O=C1CC(=O)Nc2cc(S(=O)(=O)Nc3cccc(Br)c3)ccc2N1	-19.6%	nt	-6.3%	i	i	nt
COc1ccccc1C1CC(c2ccc(F)cc2)Nc2ncnn21 (stereo not drawn)	7.31µM*	-8.1%	20.6µM*	i	i	-1.7%
O=C(NCSc1ccccc1)c1ccccc1	?	1.1%	-28.0%	i	i	3.1%
O=C(COC(=O)CCN1C(=O)C2CC=CCC2C1=O)Nc1ccc(Cl)cc1F (stereo not drawn)	-18.8%	9.2%	21.6%	i	i	10.9%[9.24 µM]
N#CC(Cc1cccc(CC(C#N)(c2ccccc2)c2ccccc2)c1)(c1ccccc1)c1ccccc1	3.26µM*	0.0%	4.11µM*	i	i	20.0%
Cn1c(=O)n(Cc2ccccc2)c(=O)c2c1nc1n2CCCN1C1CCCCC1	-11.8%	1.7%	-17.5%	i	i	-0.4%
COc1ccccc1NC(=O)n1ncc2c(C)cccc21	-18.2%	nt	-15.7%	i	?	nt
COC(=O)[C@@]12CCCCN1[C@H](c1ccc(SC3CCCCC3)c(OC)c1)[C@@H]1C(=O)N(C)C(=O)[C@@H]12	?	?	?	i	i	-21.5%
COc1ccc(N2C(=O)CC(Sc3ncn[nH]3)C2=O)c(OC)c1 (stereo not drawn)	2.91µM*	10µM*	2.91µM*	i	i	?
O=C1CN(C(=O)c2ccccc2)C(c2ccccc2)c2cc(Cl)ccc2N1 (stereo not drawn)	5.1%	-20.0%	?	i	i	-8.3%
CCN(c1ccccc1)S(=O)(=O)c1ccc(Oc2ccc([N+](=O)[O-])cc2)nc1	?	-19.3%	?	i	?	-3.4%
O=C(NC(=S)N1CCN(Cc2ccccc2)CC1)c1ccco1	-17.3%	13.4%	-15.9%	i	i	5.5%
CCOC(=O)C1=C2NC(=O)c3ccccc3N2C(=O)C1	11.1%	2.0%	-10.8%	i	i	6.2%
CC(=O)c1ccc(NC(=O)/C=C/c2ccc(C)o2)cc1	14.6µM*	nt	?	i	?	nt
Cc1ccc(C)c(NC(=O)CSc2c(C)cnc3c2c(=O)n(C)c(=O)n3C)c1	4.4%	nt	7.4%	i	i	nt
O=C(Nc1ccccc1)c1cc(C2CCCCN2S(=O)(=O)c2ccc(F)cc2F)on1 (stereo not drawn)	-19.4%	-25.7%	?	i	i	-1.4%
COc1cccc(NC(=O)c2oc3ccccc3c2NC(C)=O)c1	1.7%	-13.9%	-17.8%	?	?	11.5%
COc1ccc(NC(=O)c2ccco2)cc1NC(=O)c1ccc(OC(C)C)cc1	?	nt	20.6µM*	i	i	nt
CC1CCCN(c2nc3c(c(=O)[nH]c(=O)n3C)n2CCSc2nc3ccccc3o2)C1 (stereo not drawn)	-7.1%	0.0%	-17.9%	i	i	0.2%
O=C(Cn1cc(C(F)(F)F)cc(Cl)c1=O)NCc1ccccc1	5.4%	0.3%	5.0%	i	i	11.7%
COc1ccccc1-c1ncn(Cc2cccc(-c3ccccc3)c2)c1-c1cc(C)cc(C)c1	?	?	14.6µM*	?	16.4µM*	?
SMILES	DT40 TDP1 CPT	HT1080 IDH1KD tx	DT40 TDP1 no CPT	KB-3-1 tox	KB-V1 cytotox	HT1080-NT tox
CCCOc1ccc(-c2cn3ccccc3n2)cc1[N+](=O)[O-]	?	-12.6%	14.6µM*	i	i	-7.2%
NC(=O)C1(N2CCCCC2)CCN(C(=O)Nc2ccc(F)cc2F)CC1	4.8%	nt	-1.6%	nt	nt	nt
O=C(NC1CCCCC1)c1cccc2c1C(=O)c1ccc(-c3ccc(OC(F)(F)F)cc3)cc1S2(=O)=O	9.2µM*	1.9%	9.2µM*	i	i	4.0%
COc1cc(/C=C/c2ccc3cccc(O)c3n2)cc(Cl)c1OC	4.11µM*	?	4.11µM*	?	?	?
Cc1c(CCC(C)C)c(=O)n2c([nH]c3ccccc32)c1C#N	?	?	5.8µM*	?	?	-2.3%
Cc1ccc(C(=O)N/N=C/c2ccc(-c3cccc(C(F)(F)F)c3)o2)cn1	2.91µM*	2.06µM*	2.59µM*	6.51µM*	8.2µM*	?
Cc1ccc(CCNC(=O)c2ccc(CSCc3ccccc3C)o2)cc1	?	nt	16.4µM*	nt	nt	nt
COc1ccc(OC)c(NC(=O)CN(C)S(=O)(=O)c2ccc3[nH]c4c(c3c2)CCCC4)c1	18.4µM*	nt	20.6µM*	i	i	nt
COc1cccc(-n2c(-c3ccco3)nc3c(cnn3-c3ccccc3C)c2=O)c1	20.6µM*	nt	18.4µM*	i	i	nt
Cc1cccc(Cc2c(C)nc3nc(SCC(=O)NCc4ccccc4)nn3c2C)c1	20.6µM*	nt	?	14.6µM*	i	nt
CCOc1ccc(NC(=O)CCC(=O)N2CCSc3ccccc32)cc1	16.4µM*	0.2%	16.4µM*	i	i	-1.7%
CCOC(=O)c1ccc(Oc2nc(OC)cc(OC)n2)cc1	-0.2%	-1.9%	-8.1%	i	i	2.2%
C/C(=N\NC(=O)c1cc(-c2cccc(OC(C)C)c2)nc2ccccc12)c1cccnc1	10.3µM*	?	?	i	i	-19.5%

Screening data (PubChem)
